Values joined by “and” are separate entries in the source; they are usually repeats but may differ in a detail not shown here. Equal values may be shown once. Inconclusive results are not listed. Where a call stands in place of a potency, no number is given. A structure can be active in one record and inactive in another. Active and inactive are the calls of the source. Unless noted, calls follow the shape of the dose curve; as a rule, active = well fitted curve in the direction sought with a large enough effect in the repeat runs; inconclusive = weak or mixed curves; inactive = no such curve, though single readings can be large; an effect the other way counts as inactive or inconclusive.

The record followed here is PubChem BioAssay (Tox21).

One experiment is described as follows: qHTS assay to identify small molecule agonists of the estrogen related receptor (ERR) signaling pathway from Tox21 library (AID 1224849; calls by dose curve; also: nearly all actives have a fitted effect of over 15% in size). The following applies: ERR reporter cell line, ONE-Glo luciferase, 18 h; at 42.5 µM (top of the series). The method in brief: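 Reporter cells (ERR, NTP source) treated with Tox21 10K compounds 18 h, 37 C. Readout: ONE-Glo luminescence, 30 min RT.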
Take `O=C(COc1ccc(Cl)cc1)N1CCN(Cc2ccc3c(c2)OCO3)CC1`: the activity change, positive = activation was -37.2% (inactive).

Regarding `C#C[C@]1(O)CC[C@H]2[C@@H]3CCC4=Cc5oncc5C[C@]4(C)[C@H]3CC[C@@]21C`, the activity change, positive = activation was -54.8% (inactive).

With `O=C=Nc1ccc(Cc2ccc(N=C=O)cc2)cc1`, the activity change, positive = activation was 2.14% (inactive).

For the compound `COc1ccc(OC)c(C(O)CNC(=O)CN)c1` (stereo unspecified), the activity change, positive = activation is -0.419% (inactive).

The experiment is the same for the next values; noted with them: ERR reporter cell line, ONE-Glo luciferase, 18 h; at 92.4 µM (top of the series).
With `CCOCCOCCO`, the activity change, positive = activation is -1.39% (inactive) and 2.46% (inactive).

As for `C/C=C/C(=O)O`, the activity change, positive = activation is 7.56% (inactive) and 0.71% (inactive).

On to `COC(=O)CCC(=O)OC`, for which the activity change, positive = activation was 8.82% (inactive) and 7.51% (inactive).

With `CC(C)OC=O`, the activity change, positive = activation was -9.53% (inactive) and -2.76% (inactive).

`c1cc(N(CC2CO2)CC2CO2)ccc1OCC1CO1` (stereo unspecified): the activity change, positive = activation is -51.1% (inactive) and -59.2% (inactive).

Regarding `O=C(COc1ccc(Cl)cc1)N1CCN(Cc2ccc3c(c2)OCO3)CC1`, the activity change, positive = activation is -59.3% (inactive).

With `O=CCCCC=O`, the activity change, positive = activation is -0.881% (inactive) and -3.51% (inactive).

Regarding `C#C[C@]1(O)CC[C@H]2[C@@H]3CCC4=Cc5oncc5C[C@]4(C)[C@H]3CC[C@@]21C`, the activity change, positive = activation is -70.8% (inactive).

`CC(=O)C1(C)CC2=C(CCCC2(C)C)CC1C` (stereo unspecified): the activity change, positive = activation is 8.11% (inactive) and 5.11% (inactive).

For the compound `COC(C)COC(C)COC(C)CO` (stereo unspecified), the activity change, positive = activation is -7.02% (inactive) and 0.149% (inactive).

As for `O=C=Nc1ccc(Cc2ccc(N=C=O)cc2)cc1`, the activity change, positive = activation is -19.6% (inactive).

For `COc1ccc(OC)c(C(O)CNC(=O)CN)c1` (stereo unspecified), the activity change, positive = activation was -28% (inactive).

A short description of the next experiment: qHTS RealTime-Glo MT Cell Viability Assay in HepG2 cells - 24 hour (AID 1224867). Also: nearly all actives have a fitted effect of over 50% in size. The following applies: RealTime-Glo luminescence; series mostly up to 76.8 µM. The method in brief:
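Tox21 10K library screened in qHTS format on HepG2 cells carrying RealTime-Glo reagents. Compounds were added after a 5 h preincubation, and the luminescent signal from continuous culture was measured repeatedly during 40 h treatment.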
(In qHTS, concentration-response curves come from the screen itself.)
Take `CCOCCOCCO`: the Potency entry was “inactive”.

As for `C/C=C/C(=O)O`, the Potency result was “inactive”.

For the compound `O=C(Nc1ccc([N+](=O)[O-])cc1Cl)c1cc(Cl)ccc1O`, the Potency entry was “inactive”.

For `COC(=O)CCC(=O)OC`, the Potency entry was “inactive”.

`O=CCc1ccccc1`: the Potency result was “inactive”.

As for `COC(=O)c1ccccc1`, the Potency entry is “inactive”.

With `CC(C)OC=O`, the Potency entry is “inactive”.

As for `Nc1ccc(S(=O)(=O)Nc2cnc3ccccc3n2)cc1`, the Potency entry is “inactive”.

As to `O=C(O)c1ccccc1Nc1cccc(C(F)(F)F)c1`, the Potency result was “inactive”.

In the case of `CN(C)CCN(Cc1cccs1)c1ccccn1`, the Potency result is “inactive”.

As to `c1cc(N(CC2CO2)CC2CO2)ccc1OCC1CO1` (stereo unspecified), the Potency entry was “inactive”.

Take `CCC(C)(O)CCCC(C)C` (stereo unspecified): the Potency result was “inactive”.

Take `Cc1c(C(N)=O)cc([N+](=O)[O-])cc1[N+](=O)[O-]`: the Potency result is “inactive”.

In the case of `O=C(COc1ccc(Cl)cc1)N1CCN(Cc2ccc3c(c2)OCO3)CC1`, the Potency result was “inactive”.

In the case of `CN(C)c1nc(N(C)C)nc(N(C)C)n1`, the Potency result is “inactive”.

Regarding `Cc1cccc([N+](=O)[O-])c1C`, the Potency entry was “inactive”.

On to `CC(C)=CCC/C(C)=C\CO`, for which the Potency entry was “inactive”.

Turning to `Cc1ncc[nH]1`, the Potency result was “inactive”.

On to `O=CCCCC=O`, for which the Potency entry was “inactive”.

Turning to `CCCCCCCCCC(=O)OC`, the Potency entry was “inactive”.

For the compound `CCCc1c(OCCCCc2nn[nH]n2)ccc(C(C)=O)c1O`, the Potency entry was “inactive”.

As for `C[Si](C)(C)O[Si](C)(C)C`, the Potency entry was “inactive”.

As for `C=C(C)C1CC=C(C)CC1` (stereo unspecified), the Potency entry was “inactive”.

Take `Oc1ccc(O)cc1`: the Potency entry is “inactive”.

On to `COc1ccc(C(=O)CC(=O)c2ccc(C(C)(C)C)cc2)cc1`, for which the Potency result is “inactive”.

Take `CC(C)=CCCC(C)CCO` (stereo unspecified): the Potency entry was “inactive”.

On to `c1ccc2c(c1)c1cccc3ccc4cccc2c4c31`, for which the Potency entry is “inactive”.

On to `C[C@]12CCC(=O)C=C1CC[C@@H]1[C@@H]2C(=O)C[C@@]2(C)[C@H]1CC[C@]2(O)C(=O)CO`, for which the Potency entry is “inactive”.

With `OC1CCCCCCCCCCC1`, the Potency result is “inactive”.

As to `CC(=O)C1(C)CC2=C(CCCC2(C)C)CC1C` (stereo unspecified), the Potency result is “inactive”.

On to `C=CC(C)(CCC=C(C)C)OC(C)=O` (stereo unspecified), for which the Potency entry is “inactive”.

Turning to `NNc1ccc(C(=O)O)cc1`, the Potency result is “inactive”.

Take `CC(=O)c1ccccn1`: the Potency result was “inactive”.

In the case of `COC(C)COC(C)COC(C)CO` (stereo unspecified), the Potency result was “inactive”.

Regarding `O=C=Nc1ccc(Cc2ccc(N=C=O)cc2)cc1`, the Potency result is “inactive”.

In the case of `COc1ccc(OC)c(C(O)CNC(=O)CN)c1` (stereo unspecified), the Potency result is “inactive”.

As to `O=S(=O)(O)c1ccc(O)cc1`, the Potency result was “inactive”.

In the case of `CC(=O)CC/C=C(\C)CCC=C(C)C`, the Potency result is “inactive”.

A further experiment is described as follows: qHTS RealTime-Glo MT Cell Viability Assay in HEK293 cells - 32 hour (AID 1224868). Also: nearly all actives have a fitted effect of over 50% in size. Also: potency is read from the fitted curve at half-maximal effect. As to conditions: RealTime-Glo luminescence; series mostly up to 76.8 µM. The method in brief: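 Luminescence generated by NanoLuc from substrate produced by living HEK293 cells served as the viability signal. Each value reflects the reading at its stated time point during continuous 40 h compound exposure at 37 C.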
As to `CCOCCOCCO`, the Potency result is “inactive”.

In the case of `C/C=C/C(=O)O`, the Potency entry was “inactive”.

Take `O=C(Nc1ccc([N+](=O)[O-])cc1Cl)c1cc(Cl)ccc1O`: the Potency is 3.47 µM (active) and 928 nM (active).

With `COC(=O)CCC(=O)OC`, the Potency entry is “inactive”.

On to `O=CCc1ccccc1`, for which the Potency entry is “inactive”.

With `COC(=O)c1ccccc1`, the Potency result is “inactive and 11 µM (active)”.

On to `CC(C)OC=O`, for which the Potency result was “inactive”.

Consider `Nc1ccc(S(=O)(=O)Nc2cnc3ccccc3n2)cc1`, for which the Potency result is “inactive”.

As to `O=C(O)c1ccccc1Nc1cccc(C(F)(F)F)c1`, the Potency entry was “inactive”.

Take `CN(C)CCN(Cc1cccs1)c1ccccn1`: the Potency entry was “inactive”.

Consider `c1cc(N(CC2CO2)CC2CO2)ccc1OCC1CO1` (stereo unspecified), for which the Potency was 24.6 µM (active) and 21.9 µM (active).

Turning to `CCC(C)(O)CCCC(C)C` (stereo unspecified), the Potency entry was “inactive”.

As to `Cc1c(C(N)=O)cc([N+](=O)[O-])cc1[N+](=O)[O-]`, the Potency entry is “inactive”.

Take `O=C(COc1ccc(Cl)cc1)N1CCN(Cc2ccc3c(c2)OCO3)CC1`: the Potency is 43.6 µM (active).

In the case of `CN(C)c1nc(N(C)C)nc(N(C)C)n1`, the Potency entry was “inactive”.

Turning to `Cc1cccc([N+](=O)[O-])c1C`, the Potency result is “inactive”.

For the compound `CC(C)=CCC/C(C)=C\CO`, the Potency result was “inactive”.

For the compound `Cc1ncc[nH]1`, the Potency entry is “inactive”.

With `O=CCCCC=O`, the Potency was 42.1 µM (active) and inactive.

In the case of `CCCCCCCCCC(=O)OC`, the Potency result was “inactive”.

Take `CCCc1c(OCCCCc2nn[nH]n2)ccc(C(C)=O)c1O`: the Potency result is “inactive”.

For `C[Si](C)(C)O[Si](C)(C)C`, the Potency entry was “inactive”.

In the case of `C=C(C)C1CC=C(C)CC1` (stereo unspecified), the Potency entry is “inactive”.

For the compound `COc1ccc(C(=O)CC(=O)c2ccc(C(C)(C)C)cc2)cc1`, the Potency was 29.6 µM (active) and inactive.

For the compound `CC(C)=CCCC(C)CCO` (stereo unspecified), the Potency result was “inactive”.

With `c1ccc2c(c1)c1cccc3ccc4cccc2c4c31`, the Potency result was “inactive and 17.4 µM (active)”.

Consider `C[C@]12CCC(=O)C=C1CC[C@@H]1[C@@H]2C(=O)C[C@@]2(C)[C@H]1CC[C@]2(O)C(=O)CO`, for which the Potency entry was “inactive”.

Turning to `OC1CCCCCCCCCCC1`, the Potency entry is “inactive”.

`CC(=O)C1(C)CC2=C(CCCC2(C)C)CC1C` (stereo unspecified): the Potency entry is “inactive”.

With `C=CC(C)(CCC=C(C)C)OC(C)=O` (stereo unspecified), the Potency result is “inactive”.

For `NNc1ccc(C(=O)O)cc1`, the Potency result is “inactive”.

On to `CC(=O)c1ccccn1`, for which the Potency entry is “inactive”.

Turning to `COC(C)COC(C)COC(C)CO` (stereo unspecified), the Potency entry is “inactive”.

Turning to `O=C=Nc1ccc(Cc2ccc(N=C=O)cc2)cc1`, the Potency result was “inactive”.

Regarding `COc1ccc(OC)c(C(O)CNC(=O)CN)c1` (stereo unspecified), the Potency entry was “inactive”.

Turning to `O=S(=O)(O)c1ccc(O)cc1`, the Potency entry is “inactive”.

On to `CC(=O)CC/C=C(\C)CCC=C(C)C`, for which the Potency entry was “inactive”.
